# Source: PubChem BioAssay (NCI)
# About 83,000 compounds went through this panel and 20% of them were active in at least one assay; those are over-represented in the sample as a whole.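 48-hour exposure, single concentration, 96-well plates; percent growth endpoint where 0 means no net growth. Active: below 10.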 A number with no mark means an inactive call. Activity calls are given as the source filed them.
# What was measured:
# Assay in all cases: NCI-60 one-dose screen, 48 h (100 = growth as untreated, 0 = no growth, -100 = all killed)
# Settings in all cases: 10 µM unless noted
# EKVX NSCLC = tested on: EKVX NSCLC
# SN12C renal = tested on: SN12C renal
# UO-31 renal = tested on: UO-31 renal
# TK-10 renal = tested on: TK-10 renal
# ACHN renal = tested on: ACHN renal
# CAKI-1 renal = tested on: CAKI-1 renal
# A498 renal = tested on: A498 renal
# MOLT-4 leukemia = tested on: MOLT-4 leukemia
# SR leukemia = tested on: SR leukemia
# CCRF-CEM leukemia = tested on: CCRF-CEM leukemia
Compound,growth (EKVX NSCLC),growth (SN12C renal) [%],growth (UO-31 renal),growth (TK-10 renal) [%],growth (ACHN renal),growth (CAKI-1 renal),growth (A498 renal),growth (MOLT-4 leukemia),growth (SR leukemia),growth (CCRF-CEM leukemia)
COc1cccc(-c2nn(-c3ccccc3)cc2-c2ccnc(N3CCN(C(=O)c4ccccc4)CC3)c2)c1,103%,87.6,72.3%,127,93%,86.2%,66.9%,43.8%,27.5%,–
O=C(N/N=C/c1cccs1)c1[nH]c2ccc(Br)cc2c1-c1ccccc1,42.2%,45.7,49.4%,121,28.5%,25.7%,–,11.5%,6.19% (active),8.56% (active)
COC(=O)C1CCCN(S(=O)(=O)/N=C2\NC(=O)NC2=C(Cl)Cl)C1 (stereo unspecified),104%,102,92.2%,74.6,109%,102%,–,96.3%,28.6%,58%
COc1cc(N=Cc2sc(Nc3nccs3)nc2O)cc(OC)c1OC,82.2%,94.7,59%,224,86%,69%,–,78.2%,63.9%,72%
COc1ccc(C(=O)/C=C/c2ccc(Oc3nc(NCCO)nc(N4CCOCC4)n3)c(OC)c2)cc1,90.1%,86.2,67.4%,140,62.5%,56%,–,10.6%,5.16% (active),9.43% (active)
COC(=O)C1CN(S(=O)(=O)/N=C2\NC(=O)NC2=C(Cl)Cl)C1,104%,101,88.7%,139,106%,101%,–,104%,94.4%,95.5%
COc1cccc(OC)c1-c1nnn(C)c1C(=S)N1CCN(c2ccc([N+](=O)[O-])cc2Cl)CC1,83.6%,93.6,58.7%,105,92.2%,78.9%,–,78%,87.1%,91.7%
Nc1nc(N)c2c(n1)NC(c1ccc(F)cc1)CC(c1ccc(Nc3nc(NCCO)nc(Nc4ccc(Cl)cc4)n3)cc1)=N2 (stereo unspecified),42.5%,59.9,34.8%,111,39.5%,40.9%,–,-17.5% (active),-17.9% (active),-13.8% (active)
C#Cc1nc(C2=C(C)C(=N\O)/C(=N/O)C2)cs1,95.7%,98.2,-92.4% (active),196,78.7%,93.7%,–,88%,54.4%,87.1%
O=C(N/N=C/c1ccc(Cl)s1)c1[nH]c2ccc(Br)cc2c1-c1ccccc1,41.7%,50.4,46.2%,111,25.3%,23.8%,–,14.1%,9.05% (active),10.9%
CN(C)c1ccc(/C=C2\Cc3c(F)ccc(Br)c3C2=O)cc1,80.5%,98.2,77%,140,84.8%,82%,–,97.7%,76%,94.2%
N#Cc1c(-c2ccc(Cl)cc2)nc2c(-c3ccccc3)c(Nc3ccccc3)nn2c1N,60.6%,77.5,34.8%,139,11%,35.1%,–,61%,36.9%,67.9%
COc1ccc(/C=N/NC(=O)c2[nH]c3ccc(Br)cc3c2-c2ccccc2)s1,42.8%,50,45.1%,122,27%,24.5%,–,10.4%,5.56% (active),9.96% (active)
Fc1ccc(-c2cc3nc(C(Cl)Cl)nc(-c4ccc(Cl)cc4)n3n2)cc1,5.99% (active),53.3,27.4%,17.3,-63.6% (active),-23.3% (active),-38.8% (active),19.3%,3.51% (active),–
Cn1ccnc1C(=O)/C=C/c1ccc(NC(=O)Nc2ccc(Cl)cc2)cc1,91.7%,87.5,97.7%,131,88.4%,69.6%,–,57.5%,32.6%,62.9%
N#Cc1ccc(C(=O)CSc2nc(Nc3ccc(S(N)(=O)=O)cc3)c3ccccc3n2)cc1,104%,100,95.6%,110,108%,102%,–,106%,95.9%,94.7%
O=C1NC(=C(Cl)Cl)/C(=N/S(=O)(=O)N2CCCCC2CC2(C(F)(F)F)N=N2)N1 (stereo unspecified),59.2%,95.8,18.2%,63.4,-48.9% (active),-65.4% (active),–,-9.34% (active),-33.4% (active),4.21% (active)
CCCC(=O)NC(c1cccc(N(C)C)c1)c1cc(C)c2cccnc2c1O (stereo unspecified),73.8%,78.2,31.9%,84.9,38.2%,48.3%,–,22.9%,21.7%,24.1%
O=C(CCN1C(=O)/C(=C/c2ccccc2)SC1=S)N1CCOCC1,82.3%,81.7,72.9%,–,67%,88.2%,90.5%,89.4%,65.4%,49.1%
CCOC(=O)c1c(Nc2ccccc2)nn2c(N)c(C#N)c(-c3ccc(F)cc3)nc12,83.1%,95.9,78.9%,109,81.6%,91.2%,–,46%,65%,–
Clc1ccc2c(NCCCn3ccnc3)c3oc4ccc(Cl)cc4c3nc2c1,46.7%,79.3,44%,–,44.4%,60.5%,45.9%,77%,-11.2% (active),57.2%
COc1cccc(COc2ccc(/C=C3/C(=O)Nc4cc(Cl)ccc43)cc2)c1,87.6%,91.1,75.4%,–,96.9%,90.6%,93%,-25.9% (active),–,82.6%
